What all share (settings): mRNA level, 48 h; actives raise or lower the signal
Read-out in experiment [1]: ABC Transporter (ABCB1), ABCB1 (gene 5243)
In words: LTEA_HepaRG_ABCB1: Life Technologies and Expression Analysis (LTEA) Assay for ABC Transporter (ABCB1) using HepaRG (AID 2283460). Summed up: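 Human liver HepaRG line treated 48 h with up to 100 uM compound (eight half-log points, 0.5% DMSO); ABCB1 mRNA change fitted bidirectionally against DMSO controls.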

Read-out in experiment [2]: growth arrest and DNA damage 45 (GADD45B), GADD45B (gene 4616)
In words: LTEA_HepaRG_GADD45B: Life Technologies and Expression Analysis (LTEA) Assay for growth arrest and DNA damage 45 (GADD45B) using HepaRG (AID 2283461). Summed up: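 Transcript level quantified by Fluidigm TaqMan qRT-PCR with three housekeeping genes for normalization, analyzed for up- or down-regulation against 0.5% DMSO. HepaRG cultures dosed 48 h at eight half-log concentrations up to 100 uM, duplicates.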

Read-out in experiment [3]: ABC Transporter (ABCC3), ABCC3 (gene 8714)
In words: LTEA_HepaRG_ABCC3: Life Technologies and Expression Analysis (LTEA) Assay for ABC Transporter (ABCC3) using HepaRG (AID 2283462). In outline:
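Transcript level by TaqMan qRT-PCR, normalised to three housekeeping genes, fitted in both directions relative to vehicle. Chemicals tested in duplicate at eight half-log concentrations up to 100 uM for 48 h on HepaRG cells (0.5% DMSO).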

Read-out in experiment [4]: ABC Transporter (ABCC2), ABCC2 (gene 1244)
In words: LTEA_HepaRG_ABCC2: Life Technologies and Expression Analysis (LTEA) Assay for ABC Transporter (ABCC2) using HepaRG (AID 2283464). In outline: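 Endpoint is ABCC2 transcript level from qRT-PCR, normalized to three housekeeping genes and fitted bidirectionally relative to DMSO. Human HepaRG cells received test chemical for 48 h at up to 100 uM (8 points, half-log steps, 0.5% DMSO), duplicate wells.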

Read-out in experiment [5]: Broad substrate specificity ATP-binding cassette transporter ABCG2 (Homo sapiens) (UniProt Q9UNQ0)
In words: LTEA_HepaRG_ABCG2: Life Technologies and Expression Analysis (LTEA) Assay for ABC Transporter (ABCG2) using HepaRG (AID 2283465). In outline:
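Gene expression of ABCG2 in HepaRG liver cells is quantified by qRT-PCR following 48 h exposure across an eight-point series topping at 100 uM. Values come from bidirectional fitting relative to DMSO vehicle.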

Read-out in experiment [6]: ATP-citrate lyase (ACLY), ACLY (gene 47)
Briefly: LTEA_HepaRG_ACLY: Life Technologies and Expression Analysis (LTEA) Assay for ATP-citrate lyase (ACLY) using HepaRG (AID 2283466). Summed up: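 ACLY expression changes in human HepaRG liver cells are quantified by qRT-PCR after 48 h exposure to test chemicals (maximum 100 uM, half-log steps). Values are fitted in both directions relative to 0.5% DMSO vehicle.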

Read-out in experiment [7]: Peroxisomal acyl-coenzyme A oxidase 1 (ACOX1) gene, ACOX1 (gene 51)
Briefly: LTEA_HepaRG_ACOX1: Life Technologies and Expression Analysis (LTEA) Assay for Peroxisomal acyl-coenzyme A oxidase 1 (ACOX1) gene using HepaRG (AID 2283467). Summed up: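 Human HepaRG hepatic cultures, 48 h treatment with test chemicals up to 100 uM. ACOX1 expression read by qRT-PCR relative to 0.5% DMSO vehicle.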

Read-out in experiment [8]: Alkaline Phosphatase, Placental (ALPP) gene, ALPP (gene 250)
Briefly: LTEA_HepaRG_ALPP: Life Technologies and Expression Analysis (LTEA) Assay for Alkaline Phosphatase, Placental (ALPP) gene using HepaRG (AID 2283468). Summed up:
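ALPP transcript level, measured by qRT-PCR and normalized to three housekeeping genes (ACTB, GAPDH, POLR2A), after 48 h dosing of differentiated HepaRG in serum-free induction medium. Top concentration 100 uM with half-log dilutions (8 points, 0.5% DMSO, duplicates); bidirectional fitting relative to DMSO.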

Read-out in experiment [9]: Bcl-2 (BAD) gene, BAD (gene 572)
Briefly: LTEA_HepaRG_BAD: Life Technologies and Expression Analysis (LTEA) Assay for Bcl-2 (BAD) gene using HepaRG (AID 2283469). Summed up: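 Activity values reflect up- or down-regulation of BAD mRNA in human HepaRG hepatic cells treated 48 h in serum-free medium, with eight-point half-log dosing capped at 100 uM and 0.5% DMSO vehicle.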

Read-out in experiment [10]: Bcl-2 (BAX) gene, BAX (gene 581)
In words: LTEA_HepaRG_BAX: Life Technologies and Expression Analysis (LTEA) Assay for Bcl-2 (BAX) gene using HepaRG (AID 2283470). In outline:
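Gene expression measured by Fluidigm qRT-PCR with three housekeeping genes for normalisation. HepaRG cells, plated 48 h beforehand, treated 48 h at up to 100 uM (8-point, half-log) in 0.5% DMSO. Bidirectional fitting versus DMSO.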

Read-out in experiment [11]: adenosine kinase (ADK) gene, ADK (gene 132)
In words: LTEA_HepaRG_ADK: Life Technologies and Expression Analysis (LTEA) Assay for adenosine kinase (ADK) gene using HepaRG (AID 2283471). Summed up: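 ADK expression quantified by qRT-PCR, normalised to three housekeeping genes, after 48 h exposure of HepaRG cells to eight concentrations (top 100 uM, half-log steps, duplicate, 0.5% DMSO). Up- or down-regulation fitted relative to vehicle.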

Read-out in experiment [12]: Alpha-fetoprotein (AFP) gene, AFP (gene 174)
Briefly: LTEA_HepaRG_AFP: Life Technologies and Expression Analysis (LTEA) Assay for Alpha-fetoprotein (AFP) gene using HepaRG (AID 2283472). Summed up: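 AFP transcript measured by TaqMan qRT-PCR with three housekeeping genes for normalization, after 48 h chemical treatment of HepaRG cells (top 100 uM, half-log steps, 0.5% DMSO). Gain or loss fitted against vehicle.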

Read-out in a further experiment: BCL2L11 (gene 10018)
Briefly: LTEA_HepaRG_BCL2L11: Life Technologies and Expression Analysis (LTEA) Assay for Bcl-2 (BCL2L11) gene using HepaRG (AID 2283473). In outline:
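BCL2L11 transcript levels are measured by Fluidigm qRT-PCR, normalized to three housekeeping genes. HepaRG cultures were plated 48 h, then treated 48 h with test chemical (top 100 uM, half-log, 0.5% DMSO vehicle); curves were fitted bidirectionally against DMSO.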

Read-out in experiment [13]: Apolipoprotein A-V (APOA5) gene, APOA5 (gene 116519)
In words: LTEA_HepaRG_APOA5: Life Technologies and Expression Analysis (LTEA) Assay for Apolipoprotein A-V (APOA5) gene using HepaRG (AID 2283474). Summed up:
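APOA5 transcript levels were quantified by qRT-PCR, normalized to three housekeeping genes, after 48 h chemical treatment of HepaRG cells (8 points, 100 uM maximum, half-log steps, 0.5% DMSO). Curves fitted in both directions against vehicle.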

Read-out in experiment [14]: Apoptosis regulator Bcl-2 (Homo sapiens) (UniProt P10415)
Briefly: LTEA_HepaRG_BCL2: Life Technologies and Expression Analysis (LTEA) Assay for Bcl-2 gene using HepaRG (AID 2283475). In outline:
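qRT-PCR of BCL2 transcript, normalized to three housekeeping genes (ACTB, GAPDH, POLR2A), after 48 h chemical exposure of HepaRG cells; concentrations top 100 uM with half-log dilutions, 0.5% DMSO vehicle, duplicates; changes up or down fitted relative to vehicle.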

Read-out in experiment [15]: Bcl-2 (BID) gene, BID (gene 637)
In words: LTEA_HepaRG_BID: Life Technologies and Expression Analysis (LTEA) Assay for Bcl-2 (BID) gene using HepaRG (AID 2283476). In outline: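 Duplicate 48 h treatments of HepaRG cells in serum-free induction medium spanned 100 uM downward in half-log steps, 0.5% DMSO. Transcript change quantified by qRT-PCR against three housekeeping genes, fitted up or down versus DMSO.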

Read-out in the next experiment: Caspase-3 (Homo sapiens) (UniProt P42574)
Briefly: LTEA_HepaRG_CASP3: Life Technologies and Expression Analysis (LTEA) Assay for cysteine-aspartic acid protease (CASP3) using HepaRG (AID 2283477). In outline: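 Expression of CASP3 was quantified by TaqMan qRT-PCR against three housekeeping genes (ACTB, GAPDH, POLR2A), bidirectionally versus 0.5% DMSO. HepaRG cultures received compounds in duplicate, top 100 uM with half-log steps, for 48 h in serum-free induction medium.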

Read-out in experiment [16]: Cytochrome P450 (CYP24A1), CYP24A1 (gene 1591)
In words: LTEA_HepaRG_CYP24A1: Life Technologies and Expression Analysis (LTEA) Assay for Cytochrome P450 (CYP24A1) using HepaRG (AID 2283478). In outline:
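mRNA of CYP24A1 quantified by TaqMan qRT-PCR (ACTB/GAPDH/POLR2A normalization) after 48 h chemical exposure of HepaRG cells, top concentration 100 uM, half-log steps, 0.5% DMSO vehicle, duplicates. Curves fitted bidirectionally against DMSO baseline.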

Read-out in experiment [17]: Cytochrome P450 (CYP1A2), CYP1A2 (gene 1544)
In words: LTEA_HepaRG_CYP1A2: Life Technologies and Expression Analysis (LTEA) Assay for Cytochrome P450 (CYP1A2) using HepaRG (AID 2283479). In outline:
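CYP1A2 transcript measured by TaqMan qRT-PCR against three housekeeping genes after 48-hour chemical exposure of HepaRG cells. Eight-point half-log series topping at 100 uM in 0.5% DMSO, duplicates; gain or loss fitted relative to vehicle.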

Data on five compounds can be found in PubChem BioAssay (EPA / NIEHS).

Active and inactive are the calls of the source. The calls were made as follows: active = hit-call score of the fitted dose curve at least 0.9, where 1 is the maximum; inactive = score below 0.9.

Broad substrate specificity ATP-binding cassette transporter ABCG2 (Homo sapiens), sequence (Q9UNQ0 whole entry, looked up): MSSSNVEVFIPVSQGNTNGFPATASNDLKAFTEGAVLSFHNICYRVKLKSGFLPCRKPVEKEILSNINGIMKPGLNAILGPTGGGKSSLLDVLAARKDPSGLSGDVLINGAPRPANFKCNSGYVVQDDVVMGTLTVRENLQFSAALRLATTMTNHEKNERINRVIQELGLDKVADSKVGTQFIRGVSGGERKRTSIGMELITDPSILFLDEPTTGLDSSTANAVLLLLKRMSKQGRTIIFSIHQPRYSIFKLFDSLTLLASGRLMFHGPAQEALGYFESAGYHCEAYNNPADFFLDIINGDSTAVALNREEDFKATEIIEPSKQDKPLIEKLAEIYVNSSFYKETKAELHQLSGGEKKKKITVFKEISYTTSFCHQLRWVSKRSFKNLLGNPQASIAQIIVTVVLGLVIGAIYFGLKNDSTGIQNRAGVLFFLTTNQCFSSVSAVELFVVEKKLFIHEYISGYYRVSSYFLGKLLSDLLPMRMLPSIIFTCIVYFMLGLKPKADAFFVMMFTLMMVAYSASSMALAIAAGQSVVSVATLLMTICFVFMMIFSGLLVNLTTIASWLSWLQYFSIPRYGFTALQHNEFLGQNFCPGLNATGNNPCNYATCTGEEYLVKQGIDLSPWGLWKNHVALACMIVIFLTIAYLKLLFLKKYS
Caspase-3 (Homo sapiens), sequence (P42574 whole entry, looked up): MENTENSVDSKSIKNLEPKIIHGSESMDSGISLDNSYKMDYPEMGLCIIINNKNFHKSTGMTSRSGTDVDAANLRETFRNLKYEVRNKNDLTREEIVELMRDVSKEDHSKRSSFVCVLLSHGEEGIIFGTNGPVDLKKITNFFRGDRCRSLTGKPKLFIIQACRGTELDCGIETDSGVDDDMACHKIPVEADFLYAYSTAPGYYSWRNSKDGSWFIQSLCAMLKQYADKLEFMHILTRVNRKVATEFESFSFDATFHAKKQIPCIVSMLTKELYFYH
Apoptosis regulator Bcl-2 (Homo sapiens), sequence (P10415 whole entry, looked up): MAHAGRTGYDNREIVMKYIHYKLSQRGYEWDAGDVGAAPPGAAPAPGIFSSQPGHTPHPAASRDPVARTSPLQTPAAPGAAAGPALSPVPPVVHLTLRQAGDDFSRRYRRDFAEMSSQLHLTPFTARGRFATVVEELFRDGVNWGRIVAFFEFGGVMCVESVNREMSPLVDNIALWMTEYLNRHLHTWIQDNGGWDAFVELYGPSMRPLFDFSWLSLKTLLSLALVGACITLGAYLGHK

As to `CCOS(=O)(=O)OCC`, the call in [1], in experiment [2], in [3], in experiment [4], in experiment [5] and in experiment [6] was inactive. Further, the compound was classed as inactive in [7], in experiment [8], in experiment [9], in experiment [10], in experiment [11] and in [12]. Further, the compound was classed as inactive (in the experiment with BCL2L11 (gene 10018); in experiment [13]; in [14]; in experiment [15]; with Caspase-3 (Homo sapiens); in [16]). For the same compound, the compound was called inactive in experiment [17].

For the compound `CC(Cl)(Cl)C(=O)O`, the call in experiment [1], in experiment [2], in [3], in [4], in experiment [5] and in [6] was inactive. In addition, the compound was called inactive in [7], in [8], in [9], in experiment [10], in [11] and in experiment [12]. Further, the outcome (with BCL2L11 (gene 10018); in experiment [13]; in experiment [14]; in experiment [15]; with Caspase-3 (Homo sapiens); in [17]) was inactive.

For the compound `CCCCCCCc1ccc(O)cc1`, the outcome in experiment [1], in experiment [2], in [3], in experiment [4], in experiment [5] and in experiment [6] was inactive. Besides, the result in [7], in experiment [8], in [9], in experiment [10], in experiment [11] and in experiment [12] was inactive. Further, the outcome (in the experiment with BCL2L11 (gene 10018); in experiment [13]; in experiment [14]; in experiment [15]; with Caspase-3 (Homo sapiens); in [16]) was inactive. Moreover, the outcome in experiment [17] was inactive.

On to `c1ccc(OP(Oc2ccccc2)Oc2ccccc2)cc1`, for which the compound was classed as inactive in experiment [1], in experiment [2], in experiment [3], in experiment [4], in experiment [5] and in experiment [6]. For the same compound, the compound was called inactive in experiment [7], in [8], in [9], in [10], in experiment [11] and in [12]. Further, the result (with BCL2L11 (gene 10018); in [13]; in experiment [14]; in experiment [15]; in the experiment with Caspase-3 (Homo sapiens); in [16]) was inactive. In experiment [17], the compound was classed as inactive.

Consider `CCCCc1ccccc1`, for which the result in experiment [1], in [2], in experiment [3], in [4], in experiment [5] and in experiment [6] was inactive. Moreover, the compound was classed as inactive in experiment [7], in experiment [8], in [9], in experiment [10], in [11] and in experiment [12]. Moreover, the outcome (in the experiment with BCL2L11 (gene 10018); in experiment [13]; in [14]; in experiment [15]; with Caspase-3 (Homo sapiens); in experiment [16]) was inactive. The AC50 (usually the concentration giving half of the maximal activity seen) in experiment [17] is 50 µM (active).
